According to PubChem BioAssay (NCI):
About 83,000 compounds went through this panel and 20% of them were active in at least one assay; those are over-represented in the sample as a whole.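 Interpretation: 100, growth as untreated; towards 0, rising growth inhibition; 0, no net growth; 0 to -100, cell death. Compounds scoring below 10 were considered active.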 Values without a mark were called inactive. Active and inactive are the calls of the source.

What was measured:
Experiment in all cases: NCI-60 one-dose screen, 48 h (100 = growth as untreated, 0 = no growth, -100 = all killed)
Settings in all cases: 10 µM unless noted
DU-145 prostate = system: DU-145 prostate
K-562 leukemia = system: K-562 leukemia
MALME-3M melanoma = system: MALME-3M melanoma
MDA-MB-231 breast = system: MDA-MB-231 breast
RXF 393 renal = system: RXF 393 renal
SF-268 CNS = system: SF-268 CNS
SF-295 CNS = system: SF-295 CNS
SF-539 CNS = system: SF-539 CNS
UACC-257 melanoma = system: UACC-257 melanoma
M14 melanoma = system: M14 melanoma

Compound	growth (DU-145 prostate)	growth (K-562 leukemia)	growth (MALME-3M melanoma)	growth (MDA-MB-231 breast)	growth (RXF 393 renal)	growth (SF-268 CNS)	growth (SF-295 CNS)	growth (SF-539 CNS)	growth (UACC-257 melanoma)	growth (M14 melanoma)
COc1cc2nccc(Oc3ccc(NC(=O)Nc4cc(C)on4)c(Cl)c3)c2cc1OC	31.2%	5.94% (active)	20.4%	10%	-28.9% (active)	21.7%	19%	-50.3% (active)	19.6%	7.27% (active)
Cc1c(Cn2c(C)nc3c(C(=O)O)cc(N4CCOCC4)cc32)cccc1C(F)(F)F	108%	87.4%	91.8%	110%	27.3%	88.6%	75.1%	113%	79%	89%
C/C(=C(/c1ccc(Cl)cc1)c1ccc(OCCN2CCCCCC2)cc1)c1ccccc1	83.5%	22.7%	81.7%	86.9%	81.4%	93%	86.4%	72.4%	92.2%	81.4%
CC/C=C\C[C@H]1C/C=C2/C(=O)C=C[C@@H]2C/C=C\CCCC(=O)O1	-10.9% (active)	1.56% (active)	-15.3% (active)	1.26% (active)	-57.1% (active)	-0.852% (active)	-19.8% (active)	5.18% (active)	-12.7% (active)	-17.4% (active)
COc1cccc2cc(-c3nc(C4CCC(C(=O)O)CC4)n4ncnc(N)c34)[nH]c12 (stereo not given)	19.2%	14%	-12% (active)	19.2%	-23.8% (active)	16.2%	-31.2% (active)	-25.6% (active)	-22.8% (active)	4.34% (active)
Cc1cn(-c2cc(NC(=O)c3ccc(C)c(Nc4nccc(-c5cccnc5)n4)c3)cc(C(F)(F)F)c2)cn1	46%	-11.1% (active)	-15% (active)	40%	-4.7% (active)	55.8%	42.9%	82.4%	34.5%	8.64% (active)
CC(=O)Nc1cccc(-n2c(=O)n(C3CC3)c(=O)c3c(Nc4ccc(I)cc4F)n(C)c(=O)c(C)c32)c1	53%	25.5%	-0.925% (active)	18.6%	-15.2% (active)	53%	82.6%	41.1%	-21.9% (active)	1.71% (active)
O=C(NOC[C@H](O)CO)c1ccc(F)c(F)c1Nc1ccc(I)cc1F	58.7%	29.2%	-11.7% (active)	20.9%	2.18% (active)	60.1%	75%	64.2%	-26.8% (active)	3.66% (active)
O=C(c1ccc(F)c(F)c1Nc1ccc(I)cc1F)N1CC(O)([C@@H]2CCCCN2)C1	46.3%	-26.8% (active)	-21.8% (active)	0.9% (active)	-32.3% (active)	44.6%	54.9%	29.2%	-10.8% (active)	-30.6% (active)
CCOc1cc2ncc(C#N)c(Nc3ccc(F)c(Cl)c3)c2cc1NC(=O)/C=C/CN(C)C	-56.6% (active)	-16.4% (active)	-77.5% (active)	-38.8% (active)	-83% (active)	-19.9% (active)	9.82% (active)	-85.9% (active)	-63% (active)	-83.1% (active)
CC1(O)CC(c2nc(-c3ccc4ccc(-c5ccccc5)nc4c3)c3c(N)nccn23)C1 (stereo not given)	34.1%	36.9%	30.4%	28.7%	2.73% (active)	44.1%	46.7%	-2.47% (active)	25.7%	42.5%
C[C@@H](NC(=O)c1ncnc(N)c1Cl)c1ncc(C(=O)Nc2cc(C(F)(F)F)c(Cl)cn2)s1	94.9%	11.5%	3.24% (active)	39%	106%	93%	90.2%	86.4%	-13.9% (active)	15%
O=[N+]([O-])c1cc(Br)cc2c1[nH]c1ccc(Br)cc12	77.1%	55.5%	66.3%	58.4%	43.6%	73.4%	49.9%	84.6%	88.7%	70.5%
COC(=O)N[C@@H](C)CNc1nccc(-c2cn(C(C)C)nc2-c2cc(Cl)cc(NS(C)(=O)=O)c2F)n1	79.6%	69.4%	1.63% (active)	61%	42.7%	82.2%	103%	91.2%	-25.8% (active)	3.81% (active)
CNC(=O)c1nn(C)c2c1C(C)(C)Cc1cnc(Nc3ccc(N4CCN(C)CC4)cc3)nc1-2	15.5%	5.4% (active)	-8.73% (active)	14.7%	-48.2% (active)	7.96% (active)	15.3%	-28.6% (active)	-14.8% (active)	12.5%
COCCN1CCN(Cc2ccc(-c3n[nH]c4c3C(=O)c3c(NC(=O)NN5CCOCC5)cccc3-4)cc2)CC1	4.89% (active)	-0.714% (active)	-63.1% (active)	-18.1% (active)	-87.4% (active)	6.61% (active)	2.78% (active)	-86.2% (active)	-19.1% (active)	-52.6% (active)
Cc1nc(-c2cn3c(n2)-c2ccc(-c4cnn(C(C)(C)C(N)=O)c4)cc2OCC3)n(C(C)C)n1	28.7%	51%	11.1%	31.8%	-28.1% (active)	33.1%	3.66% (active)	-19.5% (active)	20.2%	40.5%
COc1ccc(/C(C)=C(\c2ccc(Cl)cc2)c2ccc(OCCN3CCCCCC3)cc2)cc1	70.1%	10.4%	51.9%	57.4%	69.5%	72.3%	54.6%	56.8%	58.3%	60%
CC(C)[C@@H]1CC[C@@H]2[C@@H]1[C@H](OC(=O)/C=C/c1ccccc1)[C@]1(C(C)C)C[C@@H](OC(=O)CO)[C@@]2(C)O1	86%	78.3%	80.3%	77.7%	23.4%	56.8%	92.2%	97.1%	84.1%	95.8%
CO[C@H]1C[C@@H]2CC[C@@H](C)[C@@](O)(O2)C(=O)C(=O)N2CCCC[C@H]2C(=O)O[C@H]([C@H](C)C[C@@H]2CC[C@@H](O)[C@H](OC)C2)CC(=O)[C@H](C)/C=C(\C)[C@@H](O)[C@@H](OC)C(=O)[C@H](C)C[C@H](C)\C=C/C=C/C=C/1C	42.1%	24.4%	35.1%	49.6%	-4.23% (active)	39.3%	22.4%	27.4%	53%	50.3%
COC(=O)[C@H](Cc1ccc(O)cc1)NC(=O)[C@@H](OC)[C@@H]1Cc2cc3cc(OC4CC(OC5CC(O)C(O)C(C)O5)C(O)C(C)O4)c(C)c(O)c3c(O)c2C(=O)[C@H]1OC1CC(OC2CC(OC3CC(C)(O)C(O)C(C)O3)C(O)C(C)O2)C(O)C(C)O1 (stereo not given in full)	15.8%	7.28% (active)	-43% (active)	19.5%	-71.5% (active)	20.7%	7.09% (active)	-27.1% (active)	2.42% (active)	-20.2% (active)
CNC(=O)CN1CCC(Oc2cc3c(Nc4cccc(Cl)c4F)ncnc3cc2OC)CC1	44.9%	60.9%	91.1%	43.6%	24%	51%	76.1%	72.8%	74.4%	84.1%
COc1cc2c(cc1O)c(=O)n(CCN(C)C)c1c3cc4c(cc3ncc21)OCO4	-10.9% (active)	2.47% (active)	-57.6% (active)	-5.67% (active)	-51% (active)	3.41% (active)	-5.78% (active)	-35.5% (active)	-47.6% (active)	-23.3% (active)
NC(=O)Nc1cc(-c2cccc(F)c2)sc1C(=O)N[C@H]1CCCNC1	-8.14% (active)	2.46% (active)	0.0893% (active)	-8.48% (active)	-89.1% (active)	-9.94% (active)	3.74% (active)	-77.5% (active)	5.95% (active)	-13.8% (active)
C[C@@]1(C(=O)Nc2ccc(F)nc2)CCCN1c1nc(Nc2cc(C3CC3)[nH]n2)c2cccn2n1	38.9%	27.3%	55.3%	20.7%	-45.9% (active)	15.5%	-13.2% (active)	16.3%	22.1%	21.6%
FC(F)(F)c1ccc(CNc2ccc(Cc3c[nH]c4ncc(Cl)cc34)cn2)cn1	61.2%	12.4%	15.9%	24.5%	-7.15% (active)	27.7%	13.6%	19.3%	7.18% (active)	11.5%
